This note sets out measurements from PubChem BioAssay (NCI).

The panel holds about 83,000 compounds, 20% with a hit somewhere; the sample as a whole holds those more often.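 Single-concentration screen, 48 h exposure, 96-well plates. Endpoint: percent growth. Below 10 = active.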 Activity calls are given as the source filed them.

The experiment has as its system OVCAR-4 ovarian. Description: NCI-60 one-dose screen, 48 h (100 = growth as untreated, 0 = no growth, -100 = all killed). Particulars: 10 µM. As for the experimental part: Growth inhibition of the OVCAR-4 human tumor cell line is measured as a screen for anti-cancer activity. Cells are grown in 96 well plates and exposed to the test compound for 48 hours. Compounds are tested at a single concentration, which is 10^-5 M for most compounds. The reported endpoint is percent growth (GI% or GIPRCNT), where numbers from 0 - 100% represent growth inhibition, and numbers from -100% - 0 represent cell death. For example, a value of 40 represents 60% growth inhibition. A value of 0 means no net growth occurred over the course of the experiment. A value of -40 indicates 40% of cells at the beginning of the experiment died by the end of the experiment. A value of -100 means all cells are dead at the end of the experiment.
NCI-60 Human Tumor Cell Lines Screen was performed using the standard one-dose NCI protocol, which is described in more detail at https://dtp.cancer.gov/discovery_development/nci-60/default.htm.
Compounds with GIPRCNT values below 10 were considered active. Activity score was based on GIPRCNT using the following formula: […]
Score is 0 for GIPRCNT values of 100 or above, 50 for GIPRCNT values of 0, and 100 for GIPRCNT values of -100.
As for `COC(=O)C(=Cc1ccccc1[N+](=O)[O-])C(=O)OC`, the growth is 21.6% (inactive).

Consider `Cc1ccc(S(=O)(=O)N/N=C2\CC3CCC2(C)C3(C)C)cc1` (stereo not given), for which the growth is 104% (inactive).

For `O=C(Oc1ccc(Cl)cc1[N+](=O)[O-])Oc1ccc(Cl)cc1[N+](=O)[O-]`, the growth was 119% (inactive).

Turning to `COc1ccc(C(=O)c2nccc3cc(OC)c(OC)cc23)cc1OC`, the growth was 108% (inactive).

On to `ClC1=C(Cl)C(Cl)=C(Cl)C1=Cc1ccccc1`, for which the growth was -20.3% (active).

Consider `COc1cc2c(c(OC)c1)C1c3cc(OC)ccc3NC(=O)N1CC2` (stereo not given), for which the growth was 96.2% (inactive).

As for `CC(C)[C@H]1COC(=O)N1[C@@H]1C(=O)N([C@@H](CCC(=O)N2CCN(C3CCCC3)CC2)C(=O)N[C@@H]2CCCc3ccccc32)[C@@H]1/C=C/c1cccc(Cl)c1`, the growth was 68.3% (inactive).

For `COc1ccc2c3ccnc(C(F)(F)F)c3n(CCCCN)c2c1`, the growth is 74.6% (inactive).

Regarding `CCCCCn1c(C)cc(/C=C\c2ccc3cc(C)ccc3[n+]2C)c1C`, the growth is -8.22% (active).

As for `C=CC1=C(C)C2=NC1=CC1=NC(=CC3=C(C)C4=C(O)C(C(=O)O)C(=C5NC(=C2)C(C)C5CCC(=O)O)C4=N3)C(CC)=C1C` (stereo not given), the growth was 103% (inactive).

On to `COc1ccc(NC(=O)Nc2ccc(-c3cccnc3)cc2N2CCC(CO)CC2)cc1`, for which the growth was 73.8% (inactive).

Take `COc1ccc2nc3c(cc2c1)C(=O)CC(c1ccccc1)C3` (stereo not given): the growth is 92.7% (inactive).

On to `CCOc1cccc2c(NC(C)CCCN(CC)CC)c(C)cnc12` (stereo not given), for which the growth is 108% (inactive).

Turning to `O=[N+]([O-])c1cc(CCl)ccc1OCCBr`, the growth was 97% (inactive).

As for `COc1ncc(-c2ccc3nccc(C#CCCCCC(=O)O)c3c2)cc1NS(=O)(=O)c1ccc(F)cc1F`, the growth is 50.3% (inactive).

With `O=C1Cc2c(sc3c(F)cccc23)C(c2ccccc2[N+](=O)[O-])N1` (stereo not given), the growth was 93% (inactive).

Take `Cn1cc(-c2nnc(-c3cn(C)c4ncccc34)s2)c2ccccc21`: the growth was 81% (inactive).

As for `Cc1cccc(C[C@H](NC(=O)Nc2ccc(Cl)cc2F)C(=O)N[C@@H]2C(=O)N3C[C@H](OC(=O)CCN(C)C)C[C@H]3C(=O)N3CCCC[C@H]3C(=O)N[C@@H](C)C(=O)N3C[C@H](C)C[C@H]3C(=O)O[C@H]2C)c1`, the growth is 11.4% (inactive).

Regarding `COc1ccc2c(c1)c(-c1noc(-c3cn(C)c4ncc(F)cc34)n1)cn2C`, the growth was 18.4% (inactive).

On to `N#Cc1c(Cl)nc(SCC2CO2)nc1-c1ccccc1` (stereo not given), for which the growth is 103% (inactive).

Turning to `O=C(NCCCCCCCNC(=O)OCc1ccc2c(Cl)cc(Cl)c(O)c2n1)OCc1ccc2c(Cl)cc(Cl)c(O)c2n1`, the growth is -71.9% (active).

For the molecule `COC(=O)c1c(C)[nH]c(/C=C2\N=C(c3ccc[nH]3)C=C2OC)c1C`, the growth was -67.2% (active).

Turning to `O=C1CC(c2ccccc2)Cc2nc3ccc(Cl)cc3cc21` (stereo not given), the growth is 48.7% (inactive).

For the molecule `O=c1[nH]c(CN2CCN(c3cccc(Cl)c3)CC2)nc2cc(Cl)ccc12`, the growth is 104% (inactive).

As for `c1ccc(-c2nnc(-c3c[nH]c4ncccc34)s2)cc1`, the growth is 89.4% (inactive).

On to `O=C1/C(=C/c2cccc(OCc3ccccc3)c2)Oc2cc(OCCN3CCCCC3)ccc21`, for which the growth is 86.2% (inactive).

Take `Cn1cc(-c2noc(-c3cn(C)c4ncc(F)cc34)n2)c2cc(Br)ccc21`: the growth is -40.3% (active).

Consider `CC(C)CCSC1=CC(=O)c2ccccc2C1=O`, for which the growth was -50.6% (active).

For `COc1ccc(-c2cc(-c3ccc(OC)c(OC)c3)nc(SCCCCCC(=O)NO)n2)cc1`, the growth is 76.8% (inactive).

Turning to `COc1ccc(-c2cc(-c3ccc(Cl)cc3)nc(NCCCCNc3ccnc4cc(Cl)ccc34)n2)cc1`, the growth is 73.3% (inactive).

`COCCCNc1nc(NC(=O)c2cc(OC)cc(OC)c2)cc(-c2cccnc2)n1`: the growth is 108% (inactive).

In the case of `Clc1ccccc1/C=N\Nc1ccccn1`, the growth was 68% (inactive).

As for `Cc1cccc(C[C@H](NC(=O)Nc2ccc(Cl)cc2F)C(=O)N[C@@H]2C(=O)N3C[C@H](O)C[C@H]3C(=O)N3CCN(C)C[C@H]3C(=O)N[C@@H](C)C(=O)N3C[C@H](C)C[C@H]3C(=O)O[C@H]2C)c1`, the growth was 15.4% (inactive).

`Fc1ccc(NC(=S)c2ccccc2)cc1`: the growth was 100% (inactive).

As for `N#CCCc1c[nH]c2ccccc12`, the growth is 93% (inactive).

Regarding `O=C(CCN1CCCCC1)c1ccc(Cl)cc1`, the growth is 105% (inactive).

As for `Cc1ccc(S(=O)(=O)Nc2ccccc2)cc1N`, the growth was 111% (inactive).

For `CC1=C/C(=C(\c2cc(C)c(O)c(C(=O)O)c2)c2c(Cl)cccc2Cl)C=C(C(=O)O)C1=O`, the growth is 108% (inactive).

`Cc1cc(C)c(O)c(CNCCCNCc2cc(C)cc(C)c2O)c1`: the growth was 88.3% (inactive).

On to `CC/C=C(\C)C(CCC)(CN=O)C(=O)OCC` (stereo not given), for which the growth is 110% (inactive).
